Sampled rows, rich in hits. Any-hit rate of the full collection: about 2.2%.
TWEAK Fn14 block = TWEAK-Fn14 signaling inhibition; TWEAK-stimulated Fn14 reporter cells, luciferase luminescence, 8 h; inhibition, % at 10 µM; 360,000 tested, 2% active; AID 1159606; in the data active = inhibition above about 50%
HSP90 inh = inhibitors of HSP90 luciferase refolding in rabbit reticulocyte lysate; luciferase refolding luminescence, 3 h; inhibition, % at 5.6 µM; 290,000 tested, 0.91% active;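 active = inhibition above the screen-wide mean plus 3 SD, computed separately per campaign, cut at about 16% in these data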;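 also: inhibitors lower the luminescence because luciferase stays unfolded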
LGR2 inh = inhibitors of bursicon-induced Drosophila LGR2 receptor cAMP signaling | 380,000 tested, 0.35% active | AID 720647 | inhibition, % at 9.99 µM | HEK293 LGR2, CRE-luciferase, bursicon-stimulated, 4 h;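 active = drop in luminescence signal, shown as inhibition above about 50% in the replicate tests, limit read from the data, passing the limit was not always enough; inconclusive = probably only some replicates passing the limit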;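 also: agonist challenge used bursicon conditioned medium at about half maximal strength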
TROY signal inh = TROY signaling inhibition | Q293 LMP1-TROYcd NF-kB luciferase reporter, 4 h | inhibition, % at 10 µM | 360,000 tested, 0.98% active;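 active = compounds whose plate-normalised and pattern-corrected inhibition of the luciferase reporter signal at the single screening dose is 50% or more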
HSP90 confirm = HSP90 inhibition, confirmation assay; 2,300 tested, 64% active; inhibition, % at 5.9 µM; shares compounds with HSP90 inh; AID 1846; rabbit reticulocyte lysate, luciferase refolding luminescence, 3 h; in the data active = inhibition above about 18%
luciferase ctr = firefly luciferase inhibition, HSP90 counter-screen. shares compounds with HSP90 inh. purified native firefly luciferase, luminescence. inhibition, % at 5.9 µM. 2,300 tested, 48% active. AID 1847;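 active = inhibition above the mean inhibition of all tested sample wells plus 3 SD, cut at about 10% in these data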
Target sequence (P08659 whole entry, looked up): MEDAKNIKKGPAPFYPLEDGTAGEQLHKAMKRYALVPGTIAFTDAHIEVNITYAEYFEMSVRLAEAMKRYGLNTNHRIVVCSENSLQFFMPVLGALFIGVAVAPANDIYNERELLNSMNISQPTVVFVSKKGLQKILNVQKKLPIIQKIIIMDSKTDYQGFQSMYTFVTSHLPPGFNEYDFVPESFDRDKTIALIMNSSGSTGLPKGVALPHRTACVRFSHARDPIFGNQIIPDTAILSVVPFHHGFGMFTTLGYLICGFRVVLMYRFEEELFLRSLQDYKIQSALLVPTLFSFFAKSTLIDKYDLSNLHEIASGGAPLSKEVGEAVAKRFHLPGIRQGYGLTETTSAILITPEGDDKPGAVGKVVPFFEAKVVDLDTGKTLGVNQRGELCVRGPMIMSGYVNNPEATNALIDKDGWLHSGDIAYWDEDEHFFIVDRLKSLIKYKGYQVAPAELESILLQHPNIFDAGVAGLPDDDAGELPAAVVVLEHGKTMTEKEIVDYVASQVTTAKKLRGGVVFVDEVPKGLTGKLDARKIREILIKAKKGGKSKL
Hits are given with their value.

COc1ccc(C(C#N)=C2C=CC(=NO)C(C)=C2Cl)cc1 was read as TWEAK Fn14 block inactive, LGR2 inh inactive and TROY signal inh inactive.
For COc1cccc(/C=N/NC(=O)c2ccc(-c3ccccc3)cc2)c1O the results were TWEAK Fn14 block inactive, HSP90 inh inactive and TROY signal inh inactive.
For Cc1ccc(OCC(=O)Nc2ccc(S(=O)(=O)N3CCOCC3)cc2)c(C)c1 the results were TWEAK Fn14 block inactive, HSP90 inh 20.0, LGR2 inh inactive, TROY signal inh inactive, HSP90 confirm inactive and luciferase ctr inactive.
O=C(Nc1ccc(NC(=O)C2CC2)cn1)c1ccccc1 was read as TWEAK Fn14 block 54, HSP90 inh 17, LGR2 inh inactive, TROY signal inh inactive, HSP90 confirm 39 and luciferase ctr 21.
Cc1nc(NC(=O)c2ccccc2)sc1-c1csc(Nc2ccc(Cl)cc2)n1 was read as HSP90 inh 37, HSP90 confirm 26 and luciferase ctr inactive.
`O=C(NNc1nc2ccccc2o1)c1ccccc1` gave TWEAK Fn14 block inactive, HSP90 inh 20.3, LGR2 inh inactive, TROY signal inh inactive, HSP90 confirm 27.8 and luciferase ctr 19.8.
For O=C(Nc1ncc(Cc2cccc([N+](=O)[O-])c2)s1)c1ccco1 the results were TWEAK Fn14 block inactive, HSP90 inh inactive, LGR2 inh inactive and TROY signal inh inactive.
CCOc1ccc(N2CC(C(=O)Nc3ccc4c(c3)OCO4)CC2=O)cc1 (stereo unspecified) was read as TWEAK Fn14 block inactive, HSP90 inh inactive, LGR2 inh inactive and TROY signal inh inactive.
Screening O=C(O)CCCc1c(-[n+]2ccccc2)[nH]c2ccccc12 returned TWEAK Fn14 block inactive, HSP90 inh inactive, LGR2 inh inactive and TROY signal inh inactive.
C/C(=N\NC(=O)c1ccc(O)cc1)c1ccc(N2CCOCC2)cc1 was read as TWEAK Fn14 block inactive, HSP90 inh inactive, LGR2 inh inactive and TROY signal inh inactive.
Screening CCCC(=NC(C)CC)C1=C(O)CC(c2ccccc2)CC1=O (stereo unspecified) returned TWEAK Fn14 block inactive, HSP90 inh 24, LGR2 inh inactive, TROY signal inh inactive, HSP90 confirm inactive and luciferase ctr inactive.
COc1ccc(NC(=O)N(C)C[C@H]2Oc3ccc(NS(=O)(=O)c4ccc(F)cc4)cc3CC(=O)N([C@H](C)CO)C[C@@H]2C)cc1 was read as LGR2 inh inactive.
c1c2c(cc3sc(N4CCOCC4)nc13)OCCO2 was read as TWEAK Fn14 block 92, HSP90 inh 62, TROY signal inh 55, HSP90 confirm 85 and luciferase ctr 78.
Screening O=C(O)CCCNc1cc(N2CCC3(CC2)OCCO3)c2noc3c2c1C(=O)c1ccccc1-3 returned HSP90 inh 31.2, HSP90 confirm 29.6 and luciferase ctr 28.8.
Screening COc1ccc(-c2cc(=O)c3c(O)c(OC)c(OC)c(OC)c3o2)cc1 returned TWEAK Fn14 block inactive, LGR2 inh inactive and TROY signal inh inactive.
Screening Cc1cc(C)cc(Nc2nc3ccccc3c(=O)[nH]2)c1 returned TWEAK Fn14 block inactive, HSP90 inh inactive, LGR2 inh inactive and TROY signal inh inactive.
`Cc1cc(CC(C)C)n(-c2nc3ccccc3c(=O)n2OCc2ccccc2)n1` gave TWEAK Fn14 block inactive, HSP90 inh 17.6, TROY signal inh inactive, HSP90 confirm inactive and luciferase ctr 9.5.
For O=C(NC1=NCCS1)c1ccc(OCC2CCCO2)cc1 (stereo unspecified) the results were TWEAK Fn14 block inactive, HSP90 inh inactive and TROY signal inh inactive.
For CC1CN(C(=O)COC(=O)c2ccc(C#N)cc2)CC(C)O1 (stereo unspecified) the results were TWEAK Fn14 block inactive, HSP90 inh 48, LGR2 inh inactive, TROY signal inh inactive, HSP90 confirm inactive and luciferase ctr inactive.
CCC(=O)c1ccc(OCC(=O)Nc2ccc(N3CCOCC3)cc2N2CCOCC2)cc1 was read as TWEAK Fn14 block inactive, HSP90 inh 28, LGR2 inh inactive, TROY signal inh inactive, HSP90 confirm inactive and luciferase ctr inactive.
Screening Cc1ccccc1-c1cc2c(nn1)-c1ccccc1C2=O returned TWEAK Fn14 block inactive, HSP90 inh 74, TROY signal inh 85, HSP90 confirm inactive and luciferase ctr inactive.
Screening CCCC(=O)Nc1ccc2c(c1)OC[C@@H](C)N(CCC(F)(F)F)C[C@@H](C)[C@@H](OC)CN(C)C2=O returned LGR2 inh inactive.
`Fc1ccc(-n2nnc(-c3nccs3)n2)cc1` gave TWEAK Fn14 block inactive, HSP90 inh 20, LGR2 inh inactive, TROY signal inh inactive, HSP90 confirm 32 and luciferase ctr 25.
`C[C@@H]1CN([C@H](C)CO)C(=O)c2cc(NC(=O)Nc3ccc4c(c3)OCO4)ccc2O[C@@H](C)CCCCO[C@@H]1CN(C)S(=O)(=O)c1cn(C)cn1` gave LGR2 inh inactive.
Screening CC(=O)Oc1ccc(C(=O)O)cc1OC(C)=O returned TWEAK Fn14 block inactive, HSP90 inh inactive, LGR2 inh inactive and TROY signal inh inactive.
`Cc1cc(C(=O)Nc2ccc(N3CCCCC3)cc2)no1` gave TWEAK Fn14 block 72.8, HSP90 inh 23.9, LGR2 inh inconclusive, TROY signal inh inactive, HSP90 confirm 49.7 and luciferase ctr 36.3.
`O=C(C1CC1)N1CC2(C1)[C@@H](c1ccccc1)[C@@H](CO)N2CCC(F)(F)F` gave LGR2 inh inactive.
O=C(N=Nc1c(O)[nH]c2ccccc12)c1cccc(S(=O)(=O)N2CCCCC2)c1 was read as TWEAK Fn14 block inactive, HSP90 inh inactive, LGR2 inh inactive and TROY signal inh inactive.
Screening CN=c1scc(-c2cccs2)n1/N=C/c1ccc(O)c(O)c1O returned TWEAK Fn14 block 87, HSP90 inh 24, LGR2 inh inactive, TROY signal inh 89, HSP90 confirm 87 and luciferase ctr 78.
Screening CC(OC(=O)/C=C/c1cccs1)C(=O)Nc1ccc(S(N)(=O)=O)cc1 (stereo unspecified) returned TWEAK Fn14 block inactive, HSP90 inh inactive, LGR2 inh inactive and TROY signal inh inactive.
For COc1ccc(S(=O)(=O)Nc2ccc3c(c2)C(=O)N([C@@H](C)CO)C[C@@H](C)[C@@H](CN(C)C(=O)CCC(F)(F)F)OCCCC[C@H](C)O3)cc1 the results were LGR2 inh inactive.
`CCOC(=O)c1cn2nc(N3CCCC3)ccc2n1` gave TWEAK Fn14 block 78.9, HSP90 inh 34.1, LGR2 inh 68.2, TROY signal inh inactive, HSP90 confirm 67.0 and luciferase ctr 42.9.
Screening Cc1ccc(C(=O)Nc2cccc(C(=O)NCc3ccccc3)c2)o1 returned TWEAK Fn14 block inactive, HSP90 inh inactive, LGR2 inh inactive and TROY signal inh inactive.
For Cc1c(NC(=O)c2ccc(NC(=O)C3CC3)cc2)cccc1C(=O)O the results were TWEAK Fn14 block inactive, HSP90 inh 24, LGR2 inh inactive, TROY signal inh inactive, HSP90 confirm 20 and luciferase ctr inactive.
COc1ccc(NC(=O)N2CC3(C2)CN(C(=O)CN2CCOCC2)[C@H](CO)c2[nH]c4cc(OC)ccc4c23)cc1 was read as LGR2 inh inactive.
`COc1ccc(C[C@@H]2CCn3cc(nn3)COC[C@@H](C(C)C)NC2=O)cc1` gave LGR2 inh inactive.

Source: PubChem
